Results reported in PubChem BioAssay AID1159580 (chemical genetic matrix, 2015).
Values joined by “and” are separate entries in the source; they are usually repeats but may differ in a detail not shown here. Identical values can stand only once. The whole screen tested about 5,500 compounds, of which about 2,000 (36%) were called active. Inconclusive results (about 18%) are left out. Rule as the data show it: active = normalized growth mostly below about 0.91 (no sharp cut-off); inconclusive = no clear call, values can overlap the other calls; inactive = mostly above about 0.92. The list shows a part of the results.

Test: chemical genetic growth profiling, strain panel (AID 1159580);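 also: tested at 20 µM; growth read once vehicle control cultures reached saturation at 30 °C; 1 = growth at the plate median or of vehicle wells; lower values mean less growth of the strain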
Conditions: S. cerevisiae deletion strains, growth OD

C/C(=C\CO)CC[C@H](C)CCC[C@H](C)CCCC(C)C
normalized growth (locus YAL021C, strain ccr4, stronger effect = lower value): 1.12 [resistant] (active) | normalized growth (locus YAL026C, strain drs2, stronger effect = lower value): 1.12 [resistant] (active) | normalized growth (locus YAL030W, strain snc1, stronger effect = lower value): 1.13 [resistant] (active) | normalized growth (locus YBL061C, strain skt5, stronger effect = lower value): 0.97 (inactive) | normalized growth (locus YBR009C, strain hhf1, stronger effect = lower value): 1.12 [resistant] (active) | normalized growth (locus YBR021W, strain FUR4, stronger effect = lower value): 1 (inactive) | normalized growth (locus YBR023C, strain chs3, stronger effect = lower value): 0.974 (inactive) | normalized growth (locus YBR171W, strain sec66, stronger effect = lower value): 1.11 (inactive) | normalized growth (locus YBR229C, strain ROT2, stronger effect = lower value): 1.04 (inactive) | normalized growth (locus YBR231C, strain swc5, stronger effect = lower value): 0.976 (inactive) | normalized growth (locus YBR279W, strain paf1, stronger effect = lower value): 0.993 (inactive) | normalized growth (locus YCL011C, strain gbp2, stronger effect = lower value): 1.14 [resistant] (active) | normalized growth (locus YCL016C, strain dcc1, stronger effect = lower value): 0.976 (inactive) | normalized growth (locus YCL029C, strain bik1, stronger effect = lower value): 1.08 (inactive) | normalized growth (locus YCL061C, strain MRC1, stronger effect = lower value): 1.11 [resistant] (active) | normalized growth (locus YCL069W, strain vba3, stronger effect = lower value): 1.11 [resistant] (active) | normalized growth (locus YCR088W, strain abp1, stronger effect = lower value): 1.12 [resistant] (active) | normalized growth (locus YDL005C, strain med2, stronger effect = lower value): 1.14 [resistant] (active) | normalized growth (locus YDL035C, strain GPR1, stronger effect = lower value): 1.07 (inactive) | normalized growth (locus YDL040C, strain nat1, stronger effect = lower value): 0.973 (inactive) | normalized growth (locus YDL074C, strain BRE1, stronger effect = lower value): 1.1 (inactive) | normalized growth (locus YDL101C, strain DUN1, stronger effect = lower value): 1.08 (inactive) | normalized growth (locus YDL185W, strain tfp1, stronger effect = lower value): 1.11 [resistant] (active) | normalized growth (locus YDL192W, strain arf1, stronger effect = lower value): 1.13 [resistant] (active) | normalized growth (locus YDR001C, strain nth1, stronger effect = lower value): 1.13 [resistant] (active) | normalized growth (locus YDR069C, strain doa4, stronger effect = lower value): 1.15 [resistant] (active) | normalized growth (locus YDR101C, strain arx1, stronger effect = lower value): 1.11 [resistant] (active) | normalized growth (locus YDR137W, strain rgp1, stronger effect = lower value): 0.93 (inactive) | normalized growth (locus YDR150W, strain NUM1, stronger effect = lower value): 1.1 [resistant] (active) | normalized growth (locus YDR159W, strain sac3, stronger effect = lower value): 1.05 (inactive) | normalized growth (locus YDR162C, strain NBP2, stronger effect = lower value): 1.11 (inactive) | normalized growth (locus YDR195W, strain ref2): 1.09 (inactive) | normalized growth (locus YDR297W, strain sur2, stronger effect = lower value): 1.13 [resistant] (active) | normalized growth (locus YDR318W, strain mcm21, stronger effect = lower value): 1.13 [resistant] (active) | normalized growth (locus YDR334W, strain swr1, stronger effect = lower value): 1.14 [resistant] (active) | normalized growth (locus YDR335W, strain msn5, stronger effect = lower value): 1.13 [resistant] (active) | normalized growth (locus YDR388W, stronger effect = lower value): 1.12 [resistant] (active) | normalized growth (locus YDR392W, strain spt3, stronger effect = lower value): 1.11 (inactive) | normalized growth (locus YDR502C, strain sam2, stronger effect = lower value): 1.16 [resistant] (active) | normalized growth (locus YEL003W, strain gim4, stronger effect = lower value): 1.13 [resistant] (active) | normalized growth (locus YEL037C, strain rad23, stronger effect = lower value): 1.13 [resistant] (active) | normalized growth (locus YEL061C, strain CIN8 (second series), stronger effect = lower value): 1.14 [resistant] (active) | normalized growth (locus YEL061C, strain CIN8, stronger effect = lower value): 1.09 [resistant] (active) | normalized growth (locus YER015W, strain faa2, stronger effect = lower value): 1.12 [resistant] (active) | normalized growth (locus YER016W, strain bim1, stronger effect = lower value): 0.97 (inactive) | normalized growth (locus YER110C, stronger effect = lower value): 1.14 [resistant] (active) | normalized growth (locus YER111C, strain swi4, stronger effect = lower value): 1.06 (inactive) | normalized growth (locus YER155C, strain BEM2 (second series), stronger effect = lower value): 1.07 (inactive) | normalized growth (locus YER155C, strain BEM2, stronger effect = lower value): 1.02 (inactive) | normalized growth (locus YER167W, strain BCK2, stronger effect = lower value): 1.01 (inactive) | normalized growth (locus YFR010W, strain ubp6, stronger effect = lower value): 1.18 [resistant] (active) | normalized growth (locus YGL078C, strain dbp3, stronger effect = lower value): 1.13 [resistant] (active) | normalized growth (locus YGL086W, strain mad1, stronger effect = lower value): 1.09 [resistant] (active) | normalized growth (locus YGL167C, strain pmr1, stronger effect = lower value): 0.962 (inactive) | normalized growth (locus YGL173C, strain kem1, stronger effect = lower value): 1.1 [resistant] (active) | normalized growth (locus YGL227W, strain vid30, stronger effect = lower value): 1.12 [resistant] (active) | normalized growth (locus YGL240W, strain doc1, stronger effect = lower value): 1.13 [resistant] (active) | normalized growth (locus YGL248W, strain PDE1, stronger effect = lower value): 1.06 (inactive) | normalized growth (locus YGL253W, strain hxk2, stronger effect = lower value): 1.12 [resistant] (active) | normalized growth (locus YGR078C, strain PAC10, stronger effect = lower value): 1.13 (inactive) | normalized growth (locus YGR135W, strain pre9, stronger effect = lower value): 1.15 [resistant] (active) | normalized growth (locus YGR229C, strain SMI1, stronger effect = lower value): 1.14 (inactive) | normalized growth (locus YGR252W, strain gcn5, stronger effect = lower value): 1.1 (inactive) | normalized growth (locus YHR013C, strain ard1, stronger effect = lower value): 0.945 (inactive) | normalized growth (locus YHR027C, strain rpn1, stronger effect = lower value): 1.14 [resistant] (active) | normalized growth (locus YHR030C, strain SLT2, stronger effect = lower value): 1.09 [resistant] (active) and 0.974 (inactive) | normalized growth (locus YHR079C, strain IRE1 (second series), stronger effect = lower value): 1.13 [resistant] (active) | normalized growth (locus YHR079C, strain IRE1, stronger effect = lower value): 0.966 (inactive) | normalized growth (locus YHR094C, strain hxt1, stronger effect = lower value): 1.14 [resistant] (active) | normalized growth (locus YHR129C, strain ARP1, stronger effect = lower value): 1.08 (inactive) | normalized growth (locus YHR142W, strain chs7, stronger effect = lower value): 1.09 (inactive) | normalized growth (locus YHR200W, strain rpn10, stronger effect = lower value): 1.13 [resistant] (active) | normalized growth (locus YIL066C, strain RNR3, stronger effect = lower value): 1.09 (inactive) | normalized growth (locus YIL073C, strain SPO22, stronger effect = lower value): 1.25 (inactive) | normalized growth (locus YIL125W, strain kgd1, stronger effect = lower value): 1.12 [resistant] (active) | normalized growth (locus YIR030C, strain dcg1, stronger effect = lower value): 1.13 [resistant] (active) | normalized growth (locus YJL092W, strain hpr5, stronger effect = lower value): 1.13 [resistant] (active) | normalized growth (locus YJL095W, strain BCK1 (second series), stronger effect = lower value): 1.02 (inactive) | normalized growth (locus YJL095W, strain BCK1, stronger effect = lower value): 1.1 (inactive) and 0.966 (inactive) | normalized growth (locus YJL115W, strain asf1, stronger effect = lower value): 1.14 [resistant] (active) | normalized growth (locus YJL129C, strain trk1, stronger effect = lower value): 1.09 (inactive) | normalized growth (locus YJL134W, strain LCB3, stronger effect = lower value): 1.09 [resistant] (active) | normalized growth (locus YJL154C, strain vps35, stronger effect = lower value): 1.13 [resistant] (active) | normalized growth (locus YJL164C, strain tpk1, stronger effect = lower value): 1.13 [resistant] (active) | normalized growth (locus YJL166W, strain qcr8, stronger effect = lower value): 1.13 [resistant] (active) | normalized growth (locus YJL168C, strain set2, stronger effect = lower value): 1.13 [resistant] (active) | normalized growth (locus YJL187C, strain SWE1 (second series), stronger effect = lower value): 1.1 (inactive) | normalized growth (locus YJL187C, strain SWE1, stronger effect = lower value): 1.07 (inactive) | normalized growth (locus YJR043C, strain POL32, stronger effect = lower value): 1.12 (inactive)
